# PubChem BioAssay AID651692 (Broad Institute, 2012)
# Potency and affinity values are given separately. Active and inactive are the calls of the source.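 The calls were made as follows: active = fitted half-maximal concentration for loss of cell signal no higher than twice the top valid tested concentration; inconclusive = flat curve at 30 to 70% inhibition, or poor fit; inactive = flat within 30%, signal rise, or potency above limit.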
# Assay: cytotoxicity toward MDA-MB-231 breast cancer cells – cell-based, CellTiter-Glo luminescence, cherry-pick, cytotoxicity control for RAD54 inhibitor project, dose response (AID 651692);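 also: more negative values mean stronger loss of viable cell signal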
# Conditions: MDA-MB-231 viability, 24 h; series mostly up to 26 µM
row,SMILES,outcome
1,CCN1CCCC1CNC(=O)c1cc2c(-c3cccc(OC)c3)nn(C)c2s1 (centres undefined),inactive
2,CCN1CCN(CCCNC(=O)c2cc3c(=O)oc4ccc(C)cc4c3s2)CC1,inactive
3,Cc1ccc(OCC(=O)Nc2cccc(-c3nnc(-c4ccccc4)o3)c2)c(C)c1,inactive
4,Cc1cc(N2CCN(C)CC2)nc2ccc(NC(=S)NCCCN3CCc4ccccc4C3)cc12,inactive
5,Cc1ccc2nc3c(c(N)c2c1)CCN3C,inactive
6,CN(C)CCNC(=O)c1cccc(-c2cnc3c(NC=O)cc(-c4ccc(S(C)(=O)=O)cc4)cn23)c1,inactive
7,CN1CCN(CCNC(=O)c2cc3c(=O)n(C)c4ccccc4c3n2C)CC1,inactive
8,CC(C)CSc1ncc(-c2cccc(C(F)(F)F)c2)cn1,inactive
9,COc1ccc2nc(-c3ccc(N)cc3)[nH]c2c1,inactive
10,Cc1cccn2c(=O)c3cc(C(=O)NCCN4CCOCC4)c(=N)n(CCCN4CCOCC4)c3nc12,inactive
11,CCOc1ccc2nc(C)cc(Nc3ccc4c(c3)OCCO4)c2c1,inactive
12,CCN1CCN(C(=S)Nc2ccc3nc(N4CCN(C)CC4)cc(C)c3c2)CC1,inactive
13,CCN(CC)CCNC(=O)c1cc2c(=O)n(C)c3ccccc3c2s1,inactive
14,COC(=O)Nc1nnc(COc2ccccc2)s1,inactive
15,Cc1nc2nc(C)c(C)nc2nc1C,inactive
16,OCCCNc1c2ccccc2nc2ccccc12,inactive
17,CCN(CC)CC(=O)Nc1cc(N(C)C)nc2ccccc12,inactive
18,Nc1cc2c3c(cccc3c1)C(=O)N(CCN1CCCC1)C2=O,inactive
19,COc1cc2nc(N3CCNCC3)nc(N)c2cc1OC,inactive
20,COc1ccc2cc3cc(C(=O)NCCCN4CCC(C)CC4)oc3nc2c1,inactive

row,SMILES,outcome
1,O=C(Nc1ccc2c(c1)OCO2)c1cc(-c2ccncc2)nc2ccccc12,inactive
2,COc1ccc(CCn2c(=N)c(C(=O)NCC3CCCO3)cc3c(=O)n4cccc(C)c4nc32)cc1OC (centres undefined),inactive
3,COc1cccc(-c2nc(NCCN3CCOCC3)c3ccccc3n2)c1O,inactive
4,CCN1CCN(c2ccc(Nc3ccnc4ccccc34)cc2)CC1,inactive
5,CCOC(=O)c1[nH]c2cc3c(cc2c1CCCN1C(=O)c2ccccc2C1=O)OCCO3,inactive
6,O=c1c2ccccc2sc2ccc(NCCCN3CCOCC3)cc12,inactive
7,CC(C)OCC(O)CN1CCN(CCN2C(=O)c3cccc4cccc(c34)C2=O)CC1 (centres undefined),inactive
8,Cn1c(NCCN2CCCC2)nc2cc(-c3ccccc3)sc2c1=O,inactive
9,CN1CCN(c2nc(-c3ccccn3)nc3ccccc23)CC1,inactive
10,CCN(CC)CCNC(=S)Nc1ccc2nc(N3CCN(C)CC3)cc(C)c2c1,inactive
11,CN(C)CCN(C(=O)CN1C(=O)c2ccccc2C1=O)c1nc2cc3c(cc2s1)OCO3,inactive
12,COc1ccc2cc3cc(C(=O)NCCCN4CCOCC4)oc3nc2c1,inactive
13,CCCN1CCN(CCCNC(=O)c2cc3c(=O)n(C)c4ccccc4c3n2C)CC1,inactive
14,CCOC(=O)c1c(C)n(C)c2ccc(OCC(O)CN3CCC(C)CC3)cc12 (centres undefined),inactive
15,Cc1cccn2c(=O)c3cc(C(=O)NCc4ccccc4)c(=N)n(CCCN4CCOCC4)c3nc12,inactive
16,CCOC(=O)c1c(NC(C)=O)sc2c(O)c(CN3CCN(CC)CC3)ccc12,inactive
17,N=c1c(C(=O)NCCN2CCOCC2)cc2c(=O)n3ccccc3nc2n1CCCN1CCOCC1,inactive
18,CCN1CCN(CCCNC(=O)c2cc3cc4ccc(OC)cc4nc3o2)CC1,inactive
19,CN(C)CCCNc1c2ccccc2nc2ccccc12,inactive
